# Screens deposited in PubChem by National Center for Advancing Translational Sciences (NCATS).
# GLP-1R inv ag – inverse agonists of human GLP-1 receptor. HEK293 GLP-1R CRE-luciferase, luminescence, 24 h; GLP-1R form is constitutively active. Potency, µM (doses to about 38.3 µM), inactives show at the highest dose activity change, negative = inhibition, actives largely listed as inhibitors. 410,000 tested, 1.6% active. AID 624417; further: potency means the concentration at half of the fitted maximal effect; on the % scale 0 is the no-effect control and ±100 the full control effect; nearly all actives have a fitted effect of over 55% in size
#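 Luminescence readout: a drop in cAMP-driven luciferase signal flags inverse agonism at a constitutively active GLP-1R stably expressed in HEK293. Compound exposure lasted 24 hr at 37 deg C, 5% CO2.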
# KCNH2 3.1 block – inhibitors of human KCNH2 3.1 potassium channel isoform; 340,000 tested, 0.95% active; activity change, % (tested at about 1.8 µM); U2OS KCNH2 3.1, thallium flux FluxOr; hits give low values; AID 720553;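 active means maximum activity change below -70%; inconclusive means maximum activity change from -70% to -50%; inactive means maximum activity change above -50%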;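 further: thallium influx rate constant from kinetic fluorescence after stimulation buffer; on the % scale 0 is the no-effect control and ±100 the full control effect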
#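 Steps: virus added to U2OS suspension (4 h, RT, dark); medium with 10% FBS added, cells plated, 37 C overnight; FluxOr/Red40 loading buffer 45 min RT; stimulation buffer, 2 min kinetic read; rate constant normalized.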
# GLS inh – glutaminase GLS (human) inhibition; O94925; Potency, µM (top dose mostly 45.5 µM), without a hit: at the highest dose activity change, negative = inhibition, hits mostly inhibitors; GLS enzymatic activity, qHTS titration; 410,000 tested, 0.21% active; further: potency means the concentration at half of the fitted maximal effect; on the % scale 0 is the no-effect control and ±100 the full control effect
#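 Two-point fluorescence kinetic (t0, 30 min RT) for hKGA; glutamate detected via glutamate oxidase–HRP–Amplex Red. Substrate: 1 mM L-glutamine solution; buffer 45 mM KH2PO4, pH 8.2.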
# GLP1R cytotox – cytotoxicity in counter-screen for GLP-1R inverse agonists; Potency, µM (doses to about 38.3 µM), for the others: top-dose activity change, negative = inhibition, actives largely listed as inhibitors; 410,000 tested, 0.13% active; HEK293 cAMP-luciferase reporter cells, luminescence, 24 h; AID 624418;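 further: loss of luciferase light is scored as toxicity; potency means the concentration at half of the fitted maximal effect; on the % scale 0 is the no-effect control and ±100 the full control effect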
#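 Step one: seed cells (200 cells/uL, DMEM with 10% Nu serum, 1% pen-strep). Step two: 12-hour incubation at 37 deg C. Step three: pin 23 nL compound, incubate 24 hr. Step four: add luciferase reagent, read luminescence 12 min later.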
# GLP1R ag – GLP-1 receptor (human) agonism | P43220 | HEK293 GLP-1R CRE-luciferase, luminescence, 4-6 h; cells express a hypersensitive GLP-1R form | Potency, µM (top dose mostly 45.6 µM), without a hit: at the top dose activation, actives largely listed as activators | 380,000 tested, 0.007% active; further: potency means the concentration at half of the fitted maximal effect; % of control where 0% means no effect
# hERG WT inh – blocks the wildtype human KCNH2 potassium channel; Q12809; U2OS, BacMam KCNH2, thallium flux FluxOr; hits give low values; activity change, % at 1.84 µM; 340,000 tested, 0.37% active;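 active means maximum activity change below -70%; inconclusive means maximum activity change between -70% and -50%; inactive means maximum activity change above -50%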; further: on the % scale 0 is the no-effect control and ±100 the full control effect
# Target sequence (Q12809 whole entry, looked up): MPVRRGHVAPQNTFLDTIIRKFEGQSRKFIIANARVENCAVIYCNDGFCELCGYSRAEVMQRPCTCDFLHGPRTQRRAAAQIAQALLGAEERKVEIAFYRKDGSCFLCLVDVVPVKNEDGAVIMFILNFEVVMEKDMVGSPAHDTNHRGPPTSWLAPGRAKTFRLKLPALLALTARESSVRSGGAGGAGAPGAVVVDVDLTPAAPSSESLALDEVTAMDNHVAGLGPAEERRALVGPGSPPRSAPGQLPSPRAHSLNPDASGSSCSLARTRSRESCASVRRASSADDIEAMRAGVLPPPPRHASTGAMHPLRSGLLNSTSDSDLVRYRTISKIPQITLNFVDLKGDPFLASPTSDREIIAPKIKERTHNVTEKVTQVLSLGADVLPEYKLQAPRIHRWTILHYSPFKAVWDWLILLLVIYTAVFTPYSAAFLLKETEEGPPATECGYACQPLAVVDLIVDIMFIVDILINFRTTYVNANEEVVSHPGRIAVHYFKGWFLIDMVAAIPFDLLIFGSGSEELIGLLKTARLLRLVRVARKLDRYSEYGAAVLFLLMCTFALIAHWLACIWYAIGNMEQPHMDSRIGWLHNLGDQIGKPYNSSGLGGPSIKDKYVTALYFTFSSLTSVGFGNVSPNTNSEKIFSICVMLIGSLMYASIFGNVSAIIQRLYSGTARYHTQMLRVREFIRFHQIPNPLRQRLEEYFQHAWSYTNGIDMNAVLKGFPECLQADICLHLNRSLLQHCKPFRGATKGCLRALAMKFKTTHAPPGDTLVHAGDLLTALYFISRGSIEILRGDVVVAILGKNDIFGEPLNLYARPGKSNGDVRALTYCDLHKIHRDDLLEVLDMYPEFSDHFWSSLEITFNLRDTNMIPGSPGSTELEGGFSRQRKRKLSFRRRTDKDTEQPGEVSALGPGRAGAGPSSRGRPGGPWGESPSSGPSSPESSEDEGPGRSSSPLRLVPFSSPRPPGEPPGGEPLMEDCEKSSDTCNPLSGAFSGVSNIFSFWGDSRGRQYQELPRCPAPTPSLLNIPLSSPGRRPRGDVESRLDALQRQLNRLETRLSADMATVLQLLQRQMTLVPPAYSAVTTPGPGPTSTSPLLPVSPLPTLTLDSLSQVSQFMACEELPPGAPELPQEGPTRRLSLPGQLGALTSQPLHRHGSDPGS
#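 U2OS cells transduced with wild-type KCNH2 virus are loaded with FluxOr dye for 45 min, and thallium flux is measured in kinetic reads before and after stimulation buffer. Rate constants are normalized to DMSO controls.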
# The depositor's hits bear a star; i = inactive; ? = inconclusive; nt = no result given. Most compounds without a hit are left out; they make up all but 2.8% or so of the library. Unless noted, the call rests on the fitted dose curve; in most records, active means well fitted curve in the direction sought with a large enough effect; inconclusive means small, poorly fitted or top-dose-only effect, or another doubt; inactive means no such curve, though single readings can be large; an effect the other way counts as inactive or inconclusive.
SMILES,GLP-1R inv ag,KCNH2 3.1 block,GLS inh,GLP1R cytotox,GLP1R ag,hERG WT inh
Cc1ccccc1-c1nc(SCc2cccnc2)c2c(=O)n(C)c(=O)n(C)c2n1,12%,-5,5%,3%,1%,-256*
O=C(Nc1ccc(Cl)cc1)[C@@H]1[C@@H]2C(=O)N(c3ccc(Cl)cc3)C(=O)[C@@H]2[C@H]2C=CC=NN21,-27%,-114*,-3%,-4%,-28%,8
CCc1ccc(CN(C(=O)c2cc(=O)c3ccc(C)cc3o2)C2CCS(=O)(=O)C2)cc1 (centres undefined),8%,nt,2%,-14%,nt,nt
CC(C)CCCC(C)NC(=O)c1cc(S(=O)(=O)N2CCCCC2)ccc1N1CCOCC1 (centres undefined),?,-5,-8%,-10%,2%,-1
Cc1sc(NC(=O)c2ccco2)c(C(c2ccccc2)N2CCC(C)CC2)c1C (centres undefined),6.3µM*,-10,6%,-12%,0%,-2
COc1ccc(NC(=S)NC(NC(=O)c2ccccc2Cl)C(Cl)(Cl)Cl)c([N+](=O)[O-])c1 (centres undefined),?,-12,8%,-29%,1%,2
COC(=O)c1ccc(CNC(=O)C2CCC(=O)N(CCN3CCOCC3)C2)cc1 (centres undefined),0%,7,-8%,-9%,-26%,1
COc1cc(/C=N/NC(=O)NC23CC4CC(CC(C4)C2)C3)ccc1O,?,-6,7.9µM*,-11%,?,1
Cc1ccc(Cl)cc1-n1ncc2c(NC3CCCCCC3)ncnc21,4.5µM*,nt,-7%,-28%,nt,nt
CCCC1Nc2ccc(C(=O)O)cc2C2C=CCC12 (centres undefined),-5%,16,10µM*,-3%,2%,2
Cc1cccn2cc(COc3cccc([N+](=O)[O-])c3)nc12,12%,-9,-3%,4%,22%,-7
O=C(Nc1ccc2ccccc2c1)C(C1CC1)n1c(=O)c(-c2cc3ccccc3[nH]2)nc2ccccc21 (centres undefined),5µM*,nt,nt,i,nt,nt
COc1ccc(-c2nc(CN3CCC(C(=O)NCc4ccc(F)cc4)CC3)c(C)o2)cc1OC,19%,nt,2%,2%,nt,nt
CC(C)C1=CC2=CC[C@@H]3[C@](C)(CCC[C@@]3(C)C(=O)O)[C@H]2CC1,nt,nt,14µM*,nt,-2%,nt
Cc1ccc(C)c(SCC(=O)NC(=O)NC2CCCC2)c1,11µM*,-6,2%,2%,-4%,-6
CN(C)CCNC(=O)Nc1ccc(Cl)c(Cl)c1,11µM*,6,2%,-10%,-14%,0
COc1ccc(-c2n[nH]c(C)c2-c2cscn2)c(O)c1,-12%,9,-3%,-3%,1%,-5
Cc1csc2nc(NC(=O)c3ccccc3)sc(=O)c12,26%,-79*,-18%,1%,-3%,-2
Cc1cc(Cl)cc(Cl)c1OCCOCCN(C)C,11µM*,-9,-5%,0%,-14%,16
CC1=C(C(=O)OC2CCCCC2)C(c2ccco2)C2=C(CC(C)(C)CC2=O)N1 (centres undefined),8.9µM*,1,1%,4%,1%,2
Cc1ccc(S(=O)(=O)NC2CC(C)(C)NC(C)(C)C2)c(C)c1C,?,5,23%,10%,0%,5
CC(=O)Nc1cc(Br)ccc1O,0%,-1,-1%,-12%,3%,7
O=[N+]([O-])c1ccc(CN2CCN(Cc3c[nH]c4ccccc34)CC2)cc1,?,-77*,-2%,-7%,3%,-38
O=C(c1cc(F)ccc1F)N1CCC(N2CCC(C(=O)N3CCCC3)CC2)CC1,6%,3,-6%,-5%,-1%,6
Cn1c(=O)n(Cc2ccccc2)c(=O)c2c1nc(NCC1CCCO1)n2Cc1ccccc1 (centres undefined),4µM*,-12,-5%,?,1%,1
SMILES,GLP-1R inv ag,KCNH2 3.1 block,GLS inh,GLP1R cytotox,GLP1R ag,hERG WT inh
CCOC(=O)c1c(C)c(C(=O)Nc2ccc3c(c2)OCO3)c(C)n1C,0%,7,-5%,-17%,8%,16
Cc1ccc(-n2ncc(C(=O)NCc3ccco3)c2C2CCN(C(=O)OC(C)(C)C)CC2)cc1,?,nt,5%,-3%,nt,nt
CCN1CCN(c2ccc(S(=O)(=O)N3CCCCC3)cc2NC(=O)COc2cc(C)ccc2Cl)CC1,?,-83*,7%,?,11%,4
Cc1onc(-c2ccccc2)c1C(=O)NC(=S)NNC(=O)c1ccc(O)cc1O,?,21,26%,-1%,1%,-1
CCC(C(=O)Nc1cccc(C#N)c1)n1nc(-c2ccccc2)ccc1=O (centres undefined),-14%,nt,2%,-5%,nt,nt
COc1cc2c(-c3cc(F)cc(F)c3)c(-c3ccsc3)oc(=O)c2cc1OC,17%,-106*,1%,1%,-4%,-3
Clc1ccc(-c2nnc(NC3=NCCCCC3)o2)cc1,4.5µM*,0,4%,-4%,-18%,-3
Cc1c(C(=O)c2ccccc2)c2ccccn2c1CCc1ccccn1,?,-5,8%,1%,-3%,-1
c1ccc(-n2ncc3c(NC4CCCCCC4)ncnc32)cc1,5.6µM*,7,-1%,-19%,11%,-1
C(=C\c1ccco1)/C1=NN(c2ccccc2)C(c2ccco2)C1 (centres undefined),-2%,-7,-5%,i,-13%,1
COc1ccc(NC(=O)CN2CCN(Cc3ccccc3)CC2)cc1,-17%,-6,-1%,2%,9%,1
COCCCn1c(=O)c2ccccc2n(Cc2cccc(C)c2)c1=O,?,-12,-2%,8%,1%,-1
O=C(NCc1cccc(Cl)c1)NCc1noc2ccccc12,-4%,nt,-1%,-1%,nt,nt
CCCCNC(=O)c1c(CSc2ccccc2)noc1C(=O)NCc1ccccc1,10µM*,11,-1%,-33%,-2%,11
NC(=S)N=Nc1c(O)n(CCCl)c2ccccc12,2.8µM*,-6,-1%,?,23%,-3
Cc1cc(C)cc(NC(=O)NCC(O)COc2ccc([N+](=O)[O-])cc2)c1 (centres undefined),8.9µM*,7,-4%,2%,12%,-26
COc1ccc([C@H]2C[C@H](O)[C@@H](n3cc(C4CC4)nn3)CN2CC2CCCCC2)cc1,?,4,-2%,14%,6%,-5
COc1cccc(CNC(=O)COC(=O)CCCNC(=O)c2ccc(Cl)cc2)c1,8%,7,0%,0%,1%,3
CCCCn1c(N)c(N(CC)C(=O)CCNC(=O)NC23CC4CC(CC(C4)C2)C3)c(=O)[nH]c1=O,-1%,-71*,5%,-8%,3%,-3
Cc1ccc(S(=O)(=O)Nc2cccnc2)cc1C,2%,11,-1%,9%,-4%,5
